This is a sample that favours compounds with a hit; in the whole collection about 10% have one here.
G9a inh: G9a (human) methyltransferase inhibition. G9a H3K9 monomethylation, AlphaScreen, 2 h. 350,000 tested, 8.8% active. Q96KQ7. Potency, µM (titrated, usually from 102 µM), without a hit: at the top dose activity, negative = inhibition, most hits filed as inhibitors. AID 504332; further: potency means the concentration at half of the fitted maximal effect; on the % scale 0 is the no-effect control and ±100 the full control effect; nearly all actives have a fitted effect of over 75% in size
Target sequence (Q96KQ7 913-1193 limits assumed): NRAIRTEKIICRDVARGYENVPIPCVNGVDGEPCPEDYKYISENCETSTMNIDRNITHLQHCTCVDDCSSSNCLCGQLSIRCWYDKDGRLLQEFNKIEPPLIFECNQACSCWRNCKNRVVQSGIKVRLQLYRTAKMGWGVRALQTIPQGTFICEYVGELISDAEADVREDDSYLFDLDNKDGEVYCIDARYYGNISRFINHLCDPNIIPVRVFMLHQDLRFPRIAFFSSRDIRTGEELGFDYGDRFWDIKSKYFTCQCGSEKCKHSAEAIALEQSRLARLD
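G9a (20 nM) preincubated 15 min RT with compounds, then 500 nM biotinylated H3K9 peptide and 20 uM SAM added; 2 h RT reaction. Monomethyl-H3K9 product detected by AlphaScreen with anti-H3K9me1 antibody, streptavidin donor and anti-rabbit IgG acceptor beads.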
CtBP-E1A inh: inhibitors of CtBP/E1A interaction. AlphaScreen GST-E1A/His-CtBP binding, 1536-well; active compounds read low. activity change, % (concentration not given with the values). 340,000 tested, 0.49% active; in the data active means activity change below about -65%; inconclusive means mostly about -30% to -63%; further: on the % scale 0 is the no-effect control and ±100 the full control effect
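AlphaScreen with 125 nM GST-E1A and 125 nM His-CtBP (5X stocks) in Tris pH 8.0, 300 mM NaCl, BSA, Tween 20, TCEP. Compounds preincubated 2 h at 37 deg C, then glutathione donor/nickel acceptor beads added for 1 h at 37 deg C in dark.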
Six1-Eya2 blk: inhibitors of human Six1/Eya2 interaction | AlphaScreen GST-Six1/His-Eya2 binding, biochemical; active compounds read low | activity change, % (concentration not given with the values) | 360,000 tested, 0.56% active; in the data active means activity change below about -65%; inconclusive means mostly about -30% to -63%; further: on the % scale 0 is the no-effect control and ±100 the full control effect
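Six1/Eya2 binding was read as AlphaScreen signal after compounds were pinned into GST-Six1 plus His-tagged Eya2 (5X stock 250/500 nM) in pH 8.0 Tris/NaCl/TCEP buffer, beads added, then incubated 1 h, 37 C, dark.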
HP1b binding inh: blocks HP1-beta chromodomain binding to methylated histone tails; AlphaScreen HP1-beta / biotin-H3K9me3 peptide binding; 390,000 tested, 0.56% active; Potency, µM (highest dose often 114 µM), for the others: at the highest dose activity change, negative = inhibition, hits mostly inhibitors; P83916; further: potency means the concentration at half of the fitted maximal effect; nearly all actives have a fitted effect of over 70% in size
Target sequence (P83916 whole entry, looked up): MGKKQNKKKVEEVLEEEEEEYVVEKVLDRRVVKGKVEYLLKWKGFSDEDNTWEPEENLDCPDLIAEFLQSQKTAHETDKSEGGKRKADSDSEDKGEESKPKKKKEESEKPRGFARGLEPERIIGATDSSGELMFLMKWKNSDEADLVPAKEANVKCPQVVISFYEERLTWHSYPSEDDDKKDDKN
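Compound inhibition of the preformed complex between 50 nM HP1-beta and 50 nM biotinylated H3K9me3 peptide was read by AlphaScreen. Buffer was PBS pH 7.4 with 0.01% Tween-20. Incubations ran 30 min at room temperature, with 10 ug/mL donor/acceptor beads.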
JMJD2A Tudor inh: inhibitors of human JMJD2A Tudor domain. O75164. AlphaScreen JMJD2A-Tudor / H3K4me3 peptide binding. Potency, µM (top dose mostly 114 µM), for the others: at the highest dose activity change, negative = inhibition, most hits filed as inhibitors. 390,000 tested, 4.4% active; further: potency means the concentration at half of the fitted maximal effect; on the % scale 0 is the no-effect control and ±100 the full control effect; nearly all actives have a fitted effect of over 50% in size
BAZ2B inh: BAZ2B (human) inhibition. Q9UIF8. 360,000 tested, 4.4% active. Potency, µM (highest dose often 114 µM), for inactives: at the highest dose activity change, negative = inhibition, usual class: inhibitors. AlphaScreen BAZ2B-H3K14Ac peptide displacement; further: potency means the concentration at half of the fitted maximal effect; on the % scale 0 is the no-effect control and ±100 the full control effect; nearly all actives have a fitted effect of over 60% in size
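BAZ2B 50 nM plus b-H3(5-23)K14Ac 50 nM, PBS pH 7.4/0.01% Tween-20, 30 min RT; compound added (max 110 uM), 30 min RT; streptavidin donor/Ni-chelate acceptor beads 10 ug/mL final, 20 min dark; AlphaScreen read.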
An asterisk follows results filed as active; ? = inconclusive; · = not tested or not shown; [ ] = dose if it differs, or a comment. Unless noted, the call rests on the fitted dose curve; in most records, active means well fitted inhibition curve with a large enough effect; inconclusive means small, poorly fitted or top-dose-only effect; inactive means no such curve, though single readings can be large or run the other way.

SMILES	G9a inh	CtBP-E1A inh	Six1-Eya2 blk	HP1b binding inh	JMJD2A Tudor inh	BAZ2B inh
COCCN1C(=O)C(=O)/C(=C(/O)c2ccc(S(=O)(=O)N3CCOCC3)cc2)C1c1cccc(Cl)c1 (stereo unspecified)	4%	4	-13	32%	-16%	-15%
Oc1ccc2ccccc2c1C=Nc1ccc(Cl)cn1	1.8µM*	4	-7	-20%	25µM*	-10%
FC(F)C(F)(F)Oc1cccc(-c2n[nH]c(=S)n2Cc2ccccc2)c1	3%[0.501 µM]	-16	-5	-14%	-35%	-4%
NC(=S)N=Nc1ccc(NN=C(N)N)cc1	?	-21	-1	4µM*	11µM*	40µM*
COC(=O)c1cc(S(=O)(=O)NCC2CCN(Cc3ccccc3F)CC2)c[nH]1	13%	·	4	19%[57 µM]	-17%	-4%
Cc1c(C(=O)Nc2cccc(C(F)(F)F)c2)sc2nc3n(c(=O)c12)CCC3	9%[59 µM]	·	·	52%	-5%	1%
C/C(=N\NC(=O)COc1cccc(Br)c1)c1ccc2c(c1)OCCO2	-40%[59 µM]	3	-3	48%	-6%	-23%
CCOc1ccc2nc(NC(=O)C(NS(=O)(=O)c3cccs3)C(C)C)sc2c1 (stereo unspecified)	18%[12.7 µM]	10	1	19%	-12%	12%
C[N+]1(CC(=O)NNc2c3ccccc3nc3ccccc23)CCOCC1	50µM*	·	·	·	·	?
CCC(C)Sc1nc2c(c(=O)[nH]c(=O)n2C)n1Cc1ccc(Cl)cc1 (stereo unspecified)	?	1	6	4%	-37%	6%
COc1ccc(C2C(=O)N(C3CCCCCC3)CC(=O)N2Cc2ccc(C)cc2)cc1OC (stereo unspecified)	-4%[59 µM]	·	·	?	-22%	-16%
Cc1cccn2c(=O)c(C=C(C#N)C#N)c(N3CCN(c4ccccc4)CC3)nc12	?	-17	?	-7%	?	?
COc1cc(OC)c2c(-c3ccccc3)cc(=O)oc2c1C(CCN1CCOCC1)c1ccc(N(C)C)cc1 (stereo unspecified)	14µM*	?	?	18µM*	14µM*	·
CCCOc1cccc(C2c3c(oc4ccc(F)cc4c3=O)C(=O)N2CCc2ccc(OC)cc2)c1 (stereo unspecified)	-5%[59 µM]	·	·	34%	-4%	1%
CC(c1ccccc1)n1cnc2ccccc2c1=O (stereo unspecified)	-16%	8	1	7%	6%	-4%
O=C(NCCOc1ccccc1)c1cccc(S(=O)(=O)N2CCN(Cc3ccccc3)CC2)c1	·	5	-6	·	·	·
O=[N+]([O-])c1cc(C(F)(F)F)ccc1NCC1CCCO1 (stereo unspecified)	6%	1	0	-9%	?	-2%
CCOC(=O)C1(C)NC(c2ccccc2F)C2C(=O)N(c3cccc(C(C)=O)c3)C(=O)C21 (stereo unspecified)	13%	-1	9	?	35µM*	19%
COc1ccc(C2=Nc3ccccc3N(C(=O)c3ccc4c(c3)OCO4)C2C(=O)Nc2c(C)cccc2C)cc1 (stereo unspecified)	·	0	3	·	·	·
CCOC(=O)c1[nH]c2cc(OC)c(OC)cc2c1N	3.2µM*	-7	-5	12%	56µM*	-35%
Cn1c(C(=O)NCc2ccccc2Cl)cc2sc(Cl)cc21	5%[59 µM]	·	·	61%	-5%	-33%
CCCN(CC(=O)Nc1ccccc1OC)C(=O)c1ccc(S(=O)(=O)Nc2ccccc2)cc1	0%[59 µM]	4	-2	22%	-11%	8%
CNC[C@H](CC1CCCCC1)NC[C@H](Cc1ccccc1)NCCC12CC3CC(CC(C3)C1)C2	45µM*	-15	-4	20%	-36%	?
Oc1ccc(N=Nc2nc(-c3ccccc3)c(-c3ccccc3)[nH]2)cc1	20µM*	-5	?	-72%	22µM*	11µM*
Oc1ccc2c(ccc3[nH]cnc32)c1	50µM*	·	0	20%	-8%	-28%
SMILES	G9a inh	CtBP-E1A inh	Six1-Eya2 blk	HP1b binding inh	JMJD2A Tudor inh	BAZ2B inh
COC(=O)c1ccc(NN=Nc2ccc(C)cc2)cc1	7.9µM*	-16	10	79µM*	32µM*	?
N#C/C(=C\C=C\c1ccccc1)c1nc(-c2ccc3c(c2)OCO3)cs1	121%[59 µM]	0	43	95%	21%	34%
COc1cc(C(C[N+](=O)[O-])c2c(C)[nH]c3ccccc23)ccc1O (stereo unspecified)	?	-17	-13	-36%	?	40µM*
FC(F)(F)c1cnc(Nc2ccc(N3CCOCC3)cc2)c(Cl)c1	22µM*	-21	-29	?	?	35µM*
CCOC(=O)CSc1nc(N)c(C(=O)Nc2ccc(N(C)C)cc2)s1	16µM*	-24	-27	?	40µM*	50µM*
COc1ccc(-c2csc(NC(=O)CSc3nc(C)cs3)n2)cc1	·	2	-13	29%	-18%	·
Cc1ccc(-n2[nH]c3c4c(ccc3c2=O)C(=O)c2ccccc2C4=O)cc1	2.8µM*	-2	1	-14%	-11%	-13%
O=C(CCN1C(=O)/C(=C/C=C/c2ccccc2)SC1=S)Nc1nc2ccccc2s1	?	4	-3	1%	-35%	?
CCCCn1c(=O)c2oc3ccccc3c2n(CC(=O)Nc2cc(C)ccc2C)c1=O	-5%[59 µM]	·	·	36%	12%	-17%
CCCCc1cc(=O)oc2cc(OCC(=O)NC3CCN(Cc4ccccc4)CC3)ccc12	?	-6	2	20%	-16%	-16%
COc1ccc(C(=O)OCC(=O)N2CCN(C(=O)c3ccco3)CC2)c(OC)c1OC	·	4	2	·	·	·
O=C(Nc1ccc(N2CCN(C(=O)c3ccco3)CC2)cc1)c1ccc(Br)cc1	0%	·	3	37%	-9%	-17%
Cc1cnc(C(=O)Nc2nnc(C)s2)cn1	2µM*	-12	-16	33%	1.1µM*	?
COc1ccc(N=Nc2ccc3ccccc3c2)c(O)c1	10µM*	·	?	3.2µM*	10µM*	5.6µM*
Cc1ccc(O)c(NS(=O)(=O)c2cccc3nsnc23)c1	-31%[2.33 µM]	-15	-6	?	?	45µM*
Fc1ccccc1N1CCN(Cc2cccnc2)CC1	28µM*	5	1	?	1.6µM*	56µM*
Cc1c(Cl)cccc1NC(=O)C(CCS(C)(=O)=O)N1Cc2ccccc2C1=O (stereo unspecified)	6%[59 µM]	·	·	-8%	-15%	3%
COc1cc(S(=O)(=O)N2CCN(Cc3ccccc3)CC2)ccc1Br	45µM*	-6	0	18%	-11%	4%

Screening data: PubChem BioAssay, National Center for Advancing Translational Sciences (NCATS)
